From PubChem BioAssay (EPA / NIEHS) come the findings set out here.

Active and inactive are the calls of the source. How the source made its calls: active means hit-call score of the fitted dose curve at least 0.9, where 1 is the maximum; inactive means score below 0.9.

A short description of assay [1]: ATG_GRE_CIS: Attagene CIS-FACTORIAL HepG2 Assay for human Glucocorticoid Response Elements (GRE) (AID 2282947). Particulars: HepG2 GRE cis-reporter, Attagene multiplex mRNA; actives raise or lower the signal. The method in brief: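 Multiplexed cis-reporter mRNA induction, HepG2, 24 h post-dose. RT-PCR, FAM-labelled, HpaI-digested amplicons by CE. Bidirectional fit vs DMSO.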

Assay [2] can be described thus: ATG_ISRE_CIS: Attagene CIS-FACTORIAL HepG2 Assay for human Interferon Regulatory Factor 1 (IRF1) binding to an Interferon-Stimulated Response Element (ISRE) (AID 2282948). Particulars: HepG2 ISRE cis-reporter (Attagene), mRNA transcription readout; actives raise or lower the signal. The method in brief:
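Multiplexed mRNA reporter readout in human liver HepG2 cells: cis-element-driven reporters transfected, compound added for 24 h, transcripts amplified, fluorescently labelled and sized by capillary electrophoresis; curve fitting bidirectional against DMSO.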

Assay [3] in a line: ATG_M_32_CIS: Attagene CIS-FACTORIAL HepG2 Assay for M32 Transcription Factor (Internal Marker) (AID 2282949).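 Further: background control marker of the multiplexed CIS panel rather than a real target.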 Particulars: HepG2 Attagene cis-factorial M32 reporter, mRNA; actives raise or lower the signal. The method in brief:
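Transient MRTU transfection of HepG2; 24 h compound treatment; TriZol RNA, oligo(dT) RT, reporter PCR, 6-FAM primer extension, HpaI cut, CE. Gain/loss of signal vs DMSO.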

Assay [4] is described as follows: ATG_M_06_CIS: Attagene CIS-FACTORIAL HepG2 Assay for M06 Transcription Factor (Internal Marker) (AID 2282950). Particulars: HepG2 Attagene CIS-FACTORIAL M06 internal marker reporter; actives raise or lower the signal. The method in brief:
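Terse: HepG2, transient MRTU transfection (FuGene 6), 24 h dosing; total RNA, oligo(dT) RT, PCR, FAM label, HpaI cut, capillary electrophoresis; bidirectional fit vs DMSO baseline; background-control endpoint.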

Assay [5] deals with Hypoxia-inducible factor 1-alpha (Homo sapiens) (UniProt Q16665). Description: ATG_HIF1a_CIS: Attagene CIS-FACTORIAL HepG2 Assay for human Hypoxia Inducible Factor 1 (HIF1A) (AID 2282951). Particulars: HepG2 Attagene cis-factorial HIF1a reporter transcription; actives raise or lower the signal. The method in brief:
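Dosed 24 h, transfected HepG2 cells yielded total RNA whose reporter transcripts were RT-PCR-amplified and sized by capillary electrophoresis using fluorescent labelling; DMSO defined baseline, with gain and loss of signal both fitted.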

Assay [6] concerns the target Hepatocyte nuclear factor 6 (Homo sapiens) (UniProt Q9UBC0). Description: ATG_HNF6_CIS: Attagene CIS-FACTORIAL HepG2 Assay for human Hepatocyte Nuclear Factor 6 (HNF6) (AID 2282952). Particulars: HepG2 Attagene cis-factorial HNF6 reporter transcription; actives raise or lower the signal. The method in brief: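 Endogenous factor activity read in transiently transfected HepG2 via promoter-regulated reporter transcripts. RNA harvested 24 h post-dosing, reverse-transcribed, PCR-amplified, FAM-labelled, HpaI-digested and resolved by capillary electrophoresis; fitted in both directions against DMSO.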

Assay [7] concerns the target Heat shock factor protein 1 (Homo sapiens) (UniProt Q00613). Kind of assay: ATG_HSE_CIS: Attagene CIS-FACTORIAL HepG2 Assay for human Heat Shock Transcription Factor 1 (HSE) (AID 2282953). Particulars: HepG2 HSE cis-reporter, Attagene RNA transcription; actives raise or lower the signal. The method in brief:
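Read-out: fluorescence of reporter-specific RT-PCR fragments separated by capillary electrophoresis. HepG2 carrying transfected cis-element reporter units; 24 h dosing; activity fitted in both directions relative to DMSO baseline.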

Assay [8] in a line: ATG_MRE_CIS: Attagene CIS-FACTORIAL HepG2 Assay for human Metal Responsive Element (MRE) (AID 2282954). Particulars: HepG2 MRE cis-reporter transcription, Attagene multiplex; actives raise or lower the signal. The method in brief: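 Multiplexed cis-reporter assay in human HepG2 liver cells, 24 h incubation with test chemical. Reporter transcripts measured by RT-PCR and capillary electrophoresis; values from bidirectional curve fitting versus DMSO.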

A short description of assay [9]: ATG_PBREM_CIS: Attagene CIS-FACTORIAL HepG2 Assay for human Phenobarbital-responsive Enhancer Module (PBREM) (AID 2282955). Particulars: HepG2 PBREM cis-reporter, Attagene multiplexed transcription; actives raise or lower the signal. The method in brief:
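Transfected liver-derived HepG2 cells exposed 24 h; PBREM reporter transcript quantified via RT-PCR and capillary electrophoresis, with activity in either direction referenced to DMSO.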

The nature of assay [10]: ATG_PXRE_CIS: Attagene CIS-FACTORIAL HepG2 Assay for human Pregnane X Receptor Element (PXRE) (AID 2282957). Particulars: HepG2 Attagene CIS-FACTORIAL PXRE reporter, mRNA; actives raise or lower the signal. The method in brief:
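Reporter transcripts under endogenous PXR-responsive cis-regulation quantified from total RNA of transfected HepG2 cells 24 h post-dosing, via RT-PCR with fluorescent primer extension and capillary electrophoresis. Gain or loss of signal fitted against DMSO baseline.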

The nature of assay [11]: ATG_PPRE_CIS: Attagene CIS-FACTORIAL HepG2 Assay for human Peroxisome Proliferator-activated Response Element (PPRE) (AID 2282958). Particulars: HepG2 PPRE cis-element reporter, Attagene transcription factor profiling; actives raise or lower the signal. The procedure, abridged: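 Measured endpoint: PPRE-controlled reporter mRNA, detected by RT-PCR and capillary electrophoresis fluorescence, from transiently transfected HepG2 cells 24 h after dosing. Curves fitted in both directions using DMSO baseline.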

Assay [12] can be described thus: ATG_RORE_CIS: Attagene CIS-FACTORIAL HepG2 Assay for human RAR-related Orphan Receptor Element (RORE) (AID 2282959). Particulars: HepG2 Attagene cis-factorial RORE reporter, mRNA; actives raise or lower the signal. The procedure, abridged: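 Transiently transfected HepG2 reporter cells were treated 24 h. Reporter transcripts were detected by RT-PCR and capillary electrophoresis, with bidirectional fitting against DMSO.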

Assay [13] is described as follows: ATG_Sox_CIS: Attagene CIS-FACTORIAL HepG2 Assay for human SRY-box transcription factor (SOX) (AID 2282960). Particulars: HepG2 Attagene cis-factorial SOX reporter, mRNA; actives raise or lower the signal. The procedure, abridged: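 Gain- or loss-of-signal endpoint, fitted bidirectionally with DMSO as negative control. Based on reporter mRNA from transfected HepG2 cells harvested 24 h post-treatment and quantified via RT-PCR and capillary electrophoresis.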

The target of assay [14] is Transcription factor Sp1 (Homo sapiens) (UniProt P08047). Kind of assay: ATG_Sp1_CIS: Attagene CIS-FACTORIAL HepG2 Assay for human Specificity Protein 1 (Sp1) (AID 2282961). Particulars: HepG2 Sp1 cis-reporter transcription, actives raise or lower the signal. The procedure, abridged: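 Endpoint reflects endogenous Sp1 transcriptional activity, not an exogenous fusion protein: HepG2 cells with transfected cis-regulated reporters, 24 h dosing, RT-PCR/capillary electrophoresis mRNA read-out, DMSO-normalised bidirectional fit.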
Sequence of Transcription factor Sp1 (Homo sapiens) (P08047 whole entry, looked up, the tested form may be a part): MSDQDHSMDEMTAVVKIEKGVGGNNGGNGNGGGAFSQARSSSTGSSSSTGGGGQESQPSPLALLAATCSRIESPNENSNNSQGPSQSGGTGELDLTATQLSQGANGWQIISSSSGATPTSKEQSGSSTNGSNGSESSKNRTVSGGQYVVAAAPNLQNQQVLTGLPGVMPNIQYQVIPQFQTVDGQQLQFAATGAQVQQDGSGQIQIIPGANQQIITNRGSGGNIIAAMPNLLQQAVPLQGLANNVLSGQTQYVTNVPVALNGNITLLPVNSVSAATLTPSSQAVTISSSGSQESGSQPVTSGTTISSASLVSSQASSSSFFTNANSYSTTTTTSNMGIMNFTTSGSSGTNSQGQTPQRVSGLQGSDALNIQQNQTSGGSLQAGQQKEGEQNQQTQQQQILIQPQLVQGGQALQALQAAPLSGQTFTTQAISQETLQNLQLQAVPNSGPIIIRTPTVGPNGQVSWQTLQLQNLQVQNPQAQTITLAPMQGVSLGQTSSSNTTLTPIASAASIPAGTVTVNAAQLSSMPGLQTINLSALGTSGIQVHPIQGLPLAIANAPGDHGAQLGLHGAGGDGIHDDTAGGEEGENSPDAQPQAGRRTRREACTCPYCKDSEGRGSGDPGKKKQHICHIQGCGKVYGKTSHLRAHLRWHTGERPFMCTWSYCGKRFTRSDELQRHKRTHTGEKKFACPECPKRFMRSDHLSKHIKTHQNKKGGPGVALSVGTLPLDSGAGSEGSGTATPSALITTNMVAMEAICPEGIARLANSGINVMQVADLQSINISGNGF

A short description of assay [15]: ATG_SREBP_CIS: Attagene CIS-FACTORIAL HepG2 Assay for human Sterol Regulatory Element Binding (SREBP) (AID 2282962). Particulars: HepG2 Attagene cis-factorial SREBP reporter, mRNA; actives raise or lower the signal. The method in brief:
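Endogenous factor activity is measured in HepG2 through multiplexed reporter units under cis-element control. Following a 24 h incubation, reporter transcripts are reverse-transcribed, PCR-amplified and sized by capillary electrophoresis; activity is fitted in both directions relative to DMSO.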

A short description of assay [16]: ATG_TA_CIS: Attagene CIS-FACTORIAL HepG2 Assay for human TA Basal Promoter (AID 2282964). Particulars: HepG2 Attagene CIS-factorial TA basal promoter reporter; actives raise or lower the signal. The method in brief:
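Transfected HepG2, 24 h compound exposure; RNA → RT-PCR → FAM primer extension → HpaI cut → CE fluorescence. Gain/loss-of-signal fitted against DMSO negative control. Background-control readout.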

Assay [17] is described as follows: ATG_TCF_b_cat_CIS: Attagene CIS-FACTORIAL HepG2 Assay for human T-Cell-Factor with beta-catenin (TCF/b-cat) (AID 2282965). Particulars: HepG2 TCF/beta-catenin cis-reporter transcription, actives raise or lower the signal. The method in brief:
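Endogenous transcription factor activity is captured through cis-promoter reporter constructs transiently introduced into human HepG2 liver cells. Induced reporter mRNA is measured after 24 h and fitted bidirectionally relative to DMSO.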

Assay [18] concerns the target Paired box protein Pax-6 (Homo sapiens) (UniProt P26367). Kind of assay: ATG_Pax6_CIS: Attagene CIS-FACTORIAL HepG2 Assay for human Paired Box 6 (PAX6) (AID 2282956). Particulars: HepG2 CIS-FACTORIAL PAX6 reporter transcription, RNA readout; actives raise or lower the signal. The method in brief: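 Fluorescent RT-PCR products separated by capillary electrophoresis report PAX6-linked promoter mRNA in HepG2 cells 24 h post-dose. Curves fitted bidirectionally, DMSO as negative control.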

Assay [19] addresses Signal transducer and activator of transcription 3 (Homo sapiens) (UniProt P40763). Description: ATG_STAT3_CIS: Attagene CIS-FACTORIAL HepG2 Assay for human Signal Transducer and Activator of Transcription 3 (STAT3) (AID 2282963). Particulars: HepG2, Attagene cis-factorial STAT3 reporter transcription; actives raise or lower the signal. The procedure, abridged: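 Cis-factorial format: endogenous transcription factors in HepG2 drive transfected reporter units. After 24 h treatment, reporter RNA was reverse-transcribed, amplified, FAM-labelled and HpaI-digested before CE analysis; activity scored in both directions against DMSO.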

In assay [20] the target is Bile acid receptor (Homo sapiens) (UniProt Q96RI1). Description: ATG_IR1_CIS: Attagene CIS-FACTORIAL HepG2 Assay for human Nuclear Receptor Subfamily 1 Group H Member 4 (NR1H4), IR1 submotif (AID 2282946). Particulars: IR1 reporter transcription, actives raise or lower the signal. The procedure, abridged: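 HepG2 cells transiently transfected with multiplexed cis-element reporter units read endogenous transcription factor activity. After 24 h compound exposure, reporter mRNA was quantified by RT-PCR, fluorescent labelling, HpaI digestion and capillary electrophoresis; bidirectional fitting versus DMSO baseline.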
Sequence of Bile acid receptor (Homo sapiens) (Q96RI1 whole entry, looked up): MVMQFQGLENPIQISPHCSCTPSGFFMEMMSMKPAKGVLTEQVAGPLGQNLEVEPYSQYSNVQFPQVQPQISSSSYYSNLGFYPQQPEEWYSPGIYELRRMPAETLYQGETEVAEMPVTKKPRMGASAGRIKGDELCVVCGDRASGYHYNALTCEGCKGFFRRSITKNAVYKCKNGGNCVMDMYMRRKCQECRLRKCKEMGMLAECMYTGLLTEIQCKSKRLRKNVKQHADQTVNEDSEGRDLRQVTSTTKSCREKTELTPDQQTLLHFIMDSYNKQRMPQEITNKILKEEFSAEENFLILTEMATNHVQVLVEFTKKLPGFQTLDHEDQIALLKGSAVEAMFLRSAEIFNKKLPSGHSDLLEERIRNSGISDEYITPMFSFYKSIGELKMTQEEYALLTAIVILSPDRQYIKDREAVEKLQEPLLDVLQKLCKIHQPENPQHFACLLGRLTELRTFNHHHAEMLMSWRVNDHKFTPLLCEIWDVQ

Sequence of Signal transducer and activator of transcription 3 (Homo sapiens) (P40763 whole entry, looked up): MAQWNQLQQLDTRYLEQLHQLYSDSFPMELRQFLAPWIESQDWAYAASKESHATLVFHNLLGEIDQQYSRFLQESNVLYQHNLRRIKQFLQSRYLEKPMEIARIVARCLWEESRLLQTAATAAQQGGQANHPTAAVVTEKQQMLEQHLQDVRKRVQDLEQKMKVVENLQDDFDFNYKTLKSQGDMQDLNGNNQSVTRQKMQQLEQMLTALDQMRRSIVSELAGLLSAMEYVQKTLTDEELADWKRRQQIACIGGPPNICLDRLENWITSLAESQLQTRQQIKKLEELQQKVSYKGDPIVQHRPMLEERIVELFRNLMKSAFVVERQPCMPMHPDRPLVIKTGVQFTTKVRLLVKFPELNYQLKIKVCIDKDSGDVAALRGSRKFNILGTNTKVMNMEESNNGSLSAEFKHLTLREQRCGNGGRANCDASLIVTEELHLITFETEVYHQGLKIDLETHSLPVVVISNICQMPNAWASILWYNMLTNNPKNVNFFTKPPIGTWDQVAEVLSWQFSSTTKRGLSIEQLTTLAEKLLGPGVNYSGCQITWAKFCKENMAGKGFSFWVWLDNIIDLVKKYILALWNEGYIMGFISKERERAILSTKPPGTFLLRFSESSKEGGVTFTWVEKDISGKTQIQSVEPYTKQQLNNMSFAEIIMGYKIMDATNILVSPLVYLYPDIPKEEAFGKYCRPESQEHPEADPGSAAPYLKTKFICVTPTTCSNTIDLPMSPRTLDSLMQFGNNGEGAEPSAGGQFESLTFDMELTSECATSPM
Sequence of Hepatocyte nuclear factor 6 (Homo sapiens) (Q9UBC0 whole entry, looked up): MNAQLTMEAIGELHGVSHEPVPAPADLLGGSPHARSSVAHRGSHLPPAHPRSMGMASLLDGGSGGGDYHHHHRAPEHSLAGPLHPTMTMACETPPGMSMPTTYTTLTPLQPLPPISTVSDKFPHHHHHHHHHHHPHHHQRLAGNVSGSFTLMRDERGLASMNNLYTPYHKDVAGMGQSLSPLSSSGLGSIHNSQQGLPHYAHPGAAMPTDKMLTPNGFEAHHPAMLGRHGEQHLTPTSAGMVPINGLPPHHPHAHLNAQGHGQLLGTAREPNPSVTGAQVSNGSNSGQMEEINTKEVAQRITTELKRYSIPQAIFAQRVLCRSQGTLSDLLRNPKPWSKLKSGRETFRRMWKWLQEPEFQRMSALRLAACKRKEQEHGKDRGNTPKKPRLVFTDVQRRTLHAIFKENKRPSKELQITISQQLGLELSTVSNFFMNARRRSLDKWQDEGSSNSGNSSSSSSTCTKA
Sequence of Paired box protein Pax-6 (Homo sapiens) (P26367 whole entry, looked up): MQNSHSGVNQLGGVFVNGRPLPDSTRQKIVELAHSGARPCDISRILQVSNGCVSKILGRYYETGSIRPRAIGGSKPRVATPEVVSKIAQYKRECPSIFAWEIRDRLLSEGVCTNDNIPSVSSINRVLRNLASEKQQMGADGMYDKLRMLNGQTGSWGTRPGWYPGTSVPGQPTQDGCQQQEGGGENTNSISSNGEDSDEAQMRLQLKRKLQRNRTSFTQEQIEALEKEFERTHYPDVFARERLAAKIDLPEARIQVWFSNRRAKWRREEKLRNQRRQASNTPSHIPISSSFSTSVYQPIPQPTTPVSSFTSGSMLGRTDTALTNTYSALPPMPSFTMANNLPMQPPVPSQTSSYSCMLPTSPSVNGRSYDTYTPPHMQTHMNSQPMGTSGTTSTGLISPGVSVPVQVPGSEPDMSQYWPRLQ
Sequence of Hypoxia-inducible factor 1-alpha (Homo sapiens) (Q16665 whole entry, looked up): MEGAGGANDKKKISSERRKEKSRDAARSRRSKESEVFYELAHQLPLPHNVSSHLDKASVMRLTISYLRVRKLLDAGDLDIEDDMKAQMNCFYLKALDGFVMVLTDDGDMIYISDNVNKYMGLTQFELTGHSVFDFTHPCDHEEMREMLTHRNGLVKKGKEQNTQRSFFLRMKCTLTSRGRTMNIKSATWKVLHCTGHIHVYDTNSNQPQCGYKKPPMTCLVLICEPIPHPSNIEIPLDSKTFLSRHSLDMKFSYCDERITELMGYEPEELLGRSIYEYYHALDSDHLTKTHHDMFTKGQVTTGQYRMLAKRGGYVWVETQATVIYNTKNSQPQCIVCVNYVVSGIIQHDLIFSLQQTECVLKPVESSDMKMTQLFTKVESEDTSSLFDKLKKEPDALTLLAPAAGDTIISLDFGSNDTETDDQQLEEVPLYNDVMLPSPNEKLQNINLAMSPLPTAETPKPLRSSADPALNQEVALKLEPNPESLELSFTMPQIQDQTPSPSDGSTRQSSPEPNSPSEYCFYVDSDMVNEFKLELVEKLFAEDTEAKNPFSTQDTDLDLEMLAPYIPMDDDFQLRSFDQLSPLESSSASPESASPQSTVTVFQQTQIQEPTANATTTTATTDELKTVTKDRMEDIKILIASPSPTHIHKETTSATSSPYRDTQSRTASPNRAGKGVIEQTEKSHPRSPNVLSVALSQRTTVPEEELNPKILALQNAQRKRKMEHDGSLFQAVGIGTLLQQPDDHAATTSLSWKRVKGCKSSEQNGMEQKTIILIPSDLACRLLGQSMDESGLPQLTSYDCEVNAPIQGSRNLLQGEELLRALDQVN
Sequence of Heat shock factor protein 1 (Homo sapiens) (Q00613 whole entry, looked up, the tested form may be a part): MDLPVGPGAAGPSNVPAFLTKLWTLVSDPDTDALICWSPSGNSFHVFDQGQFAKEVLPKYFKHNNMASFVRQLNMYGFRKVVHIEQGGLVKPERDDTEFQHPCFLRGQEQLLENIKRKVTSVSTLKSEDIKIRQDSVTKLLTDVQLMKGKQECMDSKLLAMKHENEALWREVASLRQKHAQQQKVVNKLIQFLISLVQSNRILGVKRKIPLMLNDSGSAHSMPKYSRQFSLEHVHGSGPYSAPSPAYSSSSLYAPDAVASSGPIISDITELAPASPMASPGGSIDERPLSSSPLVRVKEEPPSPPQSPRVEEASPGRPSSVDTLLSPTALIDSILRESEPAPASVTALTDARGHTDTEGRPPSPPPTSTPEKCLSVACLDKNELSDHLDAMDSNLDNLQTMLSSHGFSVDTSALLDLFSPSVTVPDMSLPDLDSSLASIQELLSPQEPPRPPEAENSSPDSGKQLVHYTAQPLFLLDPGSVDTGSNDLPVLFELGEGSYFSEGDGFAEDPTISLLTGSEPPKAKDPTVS

The AC50 is the concentration giving half of the maximal activity seen. In the case of `CCCCOC(=O)c1ccccc1C(=O)OCc1ccccc1`, the outcome in assay [1], in assay [2], in assay [3], in assay [4], in [5] and in [6] was inactive. Moreover, the call in assay [7], in assay [8], in assay [9], in [11], in assay [12] and in assay [13] was inactive. Also, the call in assay [14], in assay [15], in [16] and in [17] was inactive. Moreover, the AC50 in assay [10] was 27.1 µM (active).
For the compound `CCCSC(=O)N(CCC)CCC`, the compound was called inactive in assay [1], in [2], in [3], in assay [4], in [5] and in [6]. Further, the compound was classed as inactive in assay [7], in assay [8], in assay [9], in [18], in [12] and in assay [13]. For the same compound, the compound was classed as inactive in assay [14], in assay [15], in assay [16] and in [17]. The AC50 in [10] was 27.1 µM (active).
For the compound `Cc1ccc([N+](=O)[O-])cc1`, the outcome in assay [1], in assay [2], in [3], in assay [4], in [5] and in [6] was inactive. Also, the compound was called inactive in assay [7], in assay [8], in assay [9], in assay [18], in assay [10] and in assay [11]. The compound was called inactive in assay [12], in [13], in assay [14], in assay [15], in [19] and in assay [16]. Moreover, the compound was classed as inactive in assay [17].
For the compound `CO[C@@H]1[C@H](OC(=O)NC(=O)CCl)CC[C@]2(CO2)[C@H]1[C@@]1(C)O[C@@H]1CC=C(C)C`, the result in assay [1], in [2], in assay [3], in [4], in [5] and in assay [6] was inactive. Moreover, the compound was classed as inactive in assay [7], in assay [8], in [9], in assay [18], in assay [11] and in assay [12]. The outcome in assay [13], in [14], in assay [15] and in assay [16] was inactive. Also, the results for the AC50 in assay [10] and in assay [17] were 0.293 µM (active) and 39.5 µM (active), respectively.
`CCCCC(CC)COC(=O)c1ccc(C(=O)OCC(CC)CCCC)c(C(=O)OCC(CC)CCCC)c1` (stereo not given): the outcome in [1], in assay [2], in assay [3], in assay [4], in [5] and in assay [6] was inactive. Moreover, the outcome in [7], in assay [8], in assay [9], in assay [18], in assay [10] and in assay [11] was inactive. In addition, the compound was called inactive in [12], in [13], in [14], in assay [15], in assay [19] and in [16]. The compound was called inactive in assay [17].
On to `O=[N+]([O-])c1ccc(Oc2ccc(Cl)cc2Cl)cc1`, for which the outcome in assay [1], in assay [2], in assay [3], in assay [4], in assay [5] and in [6] was inactive. Further, the compound was called inactive in assay [7], in assay [11], in assay [13], in assay [14], in assay [15] and in [17]. Further, the AC50 was 50.1 µM (active) in [8]; 22.5 µM (active) in assay [9]; 31.9 µM (active) in assay [18]; 25.8 µM (active) in assay [10]; 27.5 µM (active) in assay [12]; 39.7 µM (active) in assay [16].
For the compound `c1ccc(NNc2ccccc2)cc1`, the compound was classed as inactive in [20], in assay [1], in assay [2], in assay [3], in assay [4] and in assay [5]. Also, the outcome in assay [6], in assay [7], in assay [8], in [10], in assay [12] and in assay [13] was inactive. The call in [14], in assay [15], in assay [19], in assay [16] and in assay [17] was inactive.
